SENP8 block-1: inhibitors of human SENP8 protease; Q96LD8; recombinant SENP8, Nedd8 substrate fluorescence; inhibition, % at 20 µM; 360,000 compounds, 0.64% hits; in the data active means inhibition mostly above about 40%, no sharp cut-off; inactive means mostly below about 27%
SENP6 block: inhibitors of human SENP6 protease. Recombinant SENP6 catalytic domain, aminoluciferin luminescence. inhibition, % at 10 µM. 330,000 compounds, 1.8% hits;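 active means inhibition above about 50% at the single tested dose, limit read from the data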;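 further: plate controls were DMSO wells with enzyme for no effect and DMSO wells lacking enzyme for full effect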
SENP7 inh: blocks the human protease SENP7; Q9BQF6; recombinant SENP7, Z-RLRGG-aminoluciferin luminescence, 40 min; inhibition, % at 5 µM; 330,000 compounds, 1.5% hits; AID 434973;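 active means inhibition above about 50% at the single test dose, limit read from the data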;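 further: plate controls were DMSO with enzyme for no effect and no enzyme buffer wells for full effect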
Target sequence (Q9BQF6 706-1050 limits assumed): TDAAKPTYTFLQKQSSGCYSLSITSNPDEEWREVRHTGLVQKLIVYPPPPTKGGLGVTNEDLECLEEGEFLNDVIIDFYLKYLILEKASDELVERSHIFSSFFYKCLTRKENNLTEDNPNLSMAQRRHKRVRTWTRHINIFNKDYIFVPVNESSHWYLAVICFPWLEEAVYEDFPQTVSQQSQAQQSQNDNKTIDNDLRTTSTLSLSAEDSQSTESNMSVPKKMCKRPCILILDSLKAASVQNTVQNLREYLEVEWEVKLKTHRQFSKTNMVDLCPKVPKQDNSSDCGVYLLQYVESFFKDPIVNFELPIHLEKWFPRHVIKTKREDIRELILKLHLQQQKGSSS
TRAIL sens C8: caspase-8 TRAIL sensitization; NB7+C8 cells + TRAIL, ATPlite viability luminescence; inhibition (viability loss, TRAIL sensitization), % at 10 µM; 360,000 compounds, 1% hits;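 active means compounds causing at least 50% loss of cell viability in the single-dose screen, relative to plate controls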
SENP8 block-2: SENP8 protease inhibition; Q96LD8; purified SENP8, Z-RLRGG-aminoluciferin cleavage, luminescence; inhibition, % at 10 µM; 330,000 compounds, 1.2% hits; in the data active means inhibition above about 50%
PPC-1+TRAIL kill: compounds killing PPC-1 cancer cells with TRAIL present (potentiator screen, no TRAIL-free arm) | PPC-1 cells + TRAIL, ATPLite viability luminescence | cell killing (% activity), % at 4 µM or 5 µM | 220,000 compounds, 0.41% hits;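 active means cell killing above 50% in the first pass at 4 µM, then a duplicate retest at 5 µM averaging 50% or more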;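 further: plate controls were cells with TRAIL plus DMSO for no effect and medium-only wells lacking cells for full effect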
SENP8 conf: human SENP8 inhibition, confirmed; shares compounds with SENP7 inh; Recombinant SENP8, Z-RLRGG-aminoluciferin luminescence, 60 min; inhibition, % at 12.5 µM; 6,200 compounds, 40% hits;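 active means mean inhibition across replicates above about 50%, limit read from the data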
SENP6 confirm: confirmation of human SENP6 protease inhibitors; shares compounds with SENP7 inh; recombinant SENP6, Z-RLRGG-aminoluciferin luminescence; inhibition, % at 12.5 µM; 6,200 compounds, 58% hits; AID 488915
SENP7 confirm: human SENP7 inhibition, confirmed; shares compounds with SENP7 inh; recombinant SENP7, Z-RLRGG-aminoluciferin luminescence, 40 min; inhibition, % at 12.5 µM; 6,200 compounds, 69% hits; AID 488917
Casp3 SENP sel: selectivity test for SENP inhibitors: human caspase-3 inhibition. shares compounds with SENP7 inh. purified caspase-3, Z-DEVD-aminoluciferin luminescence, 60 min. inhibition, % at 12.5 µM. 6,200 compounds, 60% hits;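 active means mean inhibition above about 50%, limit read from the data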;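 further: plate controls were enzyme with DMSO for no effect and wells without caspase-3 for full effect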
Target sequence (P42574 28-227 limits assumed): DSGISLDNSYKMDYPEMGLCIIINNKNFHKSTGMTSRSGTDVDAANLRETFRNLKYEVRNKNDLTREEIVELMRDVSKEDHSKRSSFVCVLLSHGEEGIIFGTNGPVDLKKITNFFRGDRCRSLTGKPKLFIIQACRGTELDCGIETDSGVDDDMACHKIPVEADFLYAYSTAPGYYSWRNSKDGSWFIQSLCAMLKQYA
SENP luc ctr: counter-screen for SENP inhibitors: luminescence interference | shares compounds with SENP7 inh | AID 488919 | Pre-incubated SENP8/Z-RLRGG-aminoluciferin, luciferase luminescence interference | 6,200 compounds, 39% hits | inhibition, % at 12.5 µM;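 active means mean inhibition above about 50% when retested at one dose, limit read from the data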;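 further: plate controls were DMSO wells with completed reaction for no effect and substrate without enzyme for full effect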
* marks the source's active call; other numbers are inactive results; i = inactive; x = not tested or not shown. Hits are enriched below; roughly 3% of the tested compounds scored in any of these assays.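 How the source made its calls, unless noted: active means mean inhibition above about 50% in the one-dose retest (limit read from the data); inactive means the rest.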

SMILES	SENP8 block-1	SENP6 block	SENP7 inh	TRAIL sens C8	SENP8 block-2	PPC-1+TRAIL kill	SENP8 conf	SENP6 confirm	SENP7 confirm	Casp3 SENP sel	SENP luc ctr
Cc1nn(Cc2ccccc2Cl)c(C)c1C(=O)OCC(=O)NC1CCCC(C)C1C (stereo not drawn)	3.7	-14.9	-0.4	18.2	-10.8	-8.6	x	x	x	x	x
CN(C)P(=O)(N(C)C)N1CC1	17.8	x	x	0.3	x	x	x	x	x	x	x
c1ccc2c(NC3=NCCS3)cccc2c1	7.8	76.2*	61.3*	-7.3	87.6*	14.8	2.4	-1.6	-2.6	-2.2	-5.3
CC(C)N(Cc1ccco1)/N=C/c1c(O)n(Cc2ccccc2)c(=O)[nH]c1=O	20.1	-14.1	10.1	18.1	-11.2	14.8	x	x	x	x	x
CCOC(=O)c1c(N)n(Cc2ccc(OC)cc2)c2nc3ccccc3nc12	x	x	x	x	x	2.0	x	x	x	x	x
Cc1ccc(OP(N)(=O)Oc2ccc(C)cc2)cc1	4.8	-1.4	-2.3	0.1	-9.1	1.4	x	x	x	x	x
CCOC(=O)c1c(NS(=O)(=O)c2ccccc2)n(CCCOC)c2nc3ccccc3nc12	-423.1	95.4*	95.3*	8.2	91.4*	12.2	29.0	58.3*	37.5	1.2	0.6
N/C(=N\[N+](=O)[O-])N/N=C/c1ccc(O)cc1	13.3	92.4*	79.1*	0.2	67.5*	15.5	77.9*	75.2*	90.7*	91.8*	80.9*
C[C@H](CO)N1C[C@H](C)[C@H](CN(C)C(=O)Oc2cccc3ccccc23)OCc2cnnn2CCCC1=O	1.5	x	x	-3.0	x	x	x	x	x	x	x
COc1ccccc1CCNC1C2CC3CC(C2)CC1C3 (stereo not drawn)	20.7	-6.8	1.6	10.0	2.3	12.7	x	x	x	x	x
COc1cc2c(cc1OC)-c1c3c(cc4c1[C@@H](C2)N(C)CC4)OCO3	i	77.6*	46.0	31.0	32.3	11.3	10.3	38.1	8.0	3.8	-2.9
CC1CN(c2ccc([N+](=O)[O-])c(N3CCCCC3)c2)CCN1 (stereo not drawn)	38.1	-2.2	-5.6	12.2	-2.8	13.3	x	x	x	x	x
CC(C)OCCCNC(=O)c1c(N)n(Cc2cccs2)c2nc3ccccc3nc12	-493.1	63.7*	29.6	16.7	44.2	-5.5	6.0	12.1	12.2	6.4	2.0
CCCCn1c(NC(=O)c2ccco2)c(C(=O)OCC)c2nc3ccccc3nc21	-270.6	83.8*	-12.3	2.6	62.2*	11.3	75.3*	89.1*	71.1*	5.2	-9.2
COc1ccc(Cn2c(N)c(C(=O)NCc3ccco3)c3nc4ccccc4nc32)cc1	-414.7	57.7*	28.0	1.5	25.5	19.6	-4.3	-6.5	-3.9	-1.0	-6.3
O=c1[nH]c(=S)[nH]c(O)c1N=Nc1ccc(SC(F)F)cc1	24.8	100.2*	83.2*	18.3	90.7*	29.6	81.3*	94.6*	89.4*	94.6*	61.8*
CCCNC1=C(C)C(=O)C2=C(C1=O)C(COC(N)=O)[C@]1(OC)C3NC3CN21 (stereo partly drawn)	32.1	65.8*	29.1	5.0	37.6	12.0	-9.8	-5.3	-7.5	-2.9	-8.6
CCCCn1c(NS(=O)(=O)c2ccc(C)cc2)c(C(=O)OCC)c2nc3ccccc3nc21	-287.9	92.8*	8.2	-12.3	62.1*	11.4	20.4	32.2	3.9	-4.9	-15.3
COCCCn1c(N)c(C(=O)OCCOC)c2nc3ccccc3nc21	-472.5	58.3*	57.2*	-1.0	59.9*	27.6	6.7	8.7	1.0	-1.9	-1.8
Cc1cccc(N/N=C/c2c(O)[nH]c(=S)[nH]c2=O)c1	19.8	35.2	1.1	2.8	83.7*	x	93.9*	94.5*	100.9*	96.4*	58.4*
Nc1ccccc1C(=O)OCCc1ccccc1	-387.2	76.1*	75.3*	11.2	72.5*	x	69.2*	75.0*	91.5*	60.3*	67.3*
CCCCNC(=O)c1c(N)n(Cc2ccc3c(c2)OCO3)c2nc3ccccc3nc12	-269.6	94.3*	61.9*	20.3	89.2*	17.8	-7.3	2.9	-1.9	5.2	3.4
Cc1nc(Cl)sc1C(=O)Nc1ccc2ccccc2c1	9.3	54.9*	28.9	3.8	19.7	17.2	36.5	32.3	74.7*	34.2	32.2
CCOC(=O)c1c(C)n(CC(O)CN2CCOCC2)c2cc(Br)c(OC)cc12 (stereo not drawn)	1.3	6.5	13.0	-4.7	3.7	10.4	x	x	x	x	x
Cc1cc(C)c(NC2=NCCS2)cc1C	8.8	x	x	2.9	x	x	x	x	x	x	x
SMILES	SENP8 block-1	SENP6 block	SENP7 inh	TRAIL sens C8	SENP8 block-2	PPC-1+TRAIL kill	SENP8 conf	SENP6 confirm	SENP7 confirm	Casp3 SENP sel	SENP luc ctr
CC(C)OC(=O)c1c(N)n(CC2CCCO2)c2nc3ccccc3nc12 (stereo not drawn)	i	51.3*	39.0	2.8	38.6	10.1	5.9	3.1	-0.3	-1.8	-1.3
COCCCn1c(N)c(C(=O)NCCC(C)C)c2nc3ccccc3nc21	-288.1	80.7*	63.5*	0.7	76.7*	4.7	-5.9	12.8	-1.2	3.7	-6.5
Cc1ccc(C)c(OCc2cc(C(=O)N3C[C@H]4C[C@@H](C3)c3cccc(=O)n3C4)no2)c1	-21.5	-0.4	3.2	10.8	-3.2	x	x	x	x	x	x
CCCNC(=O)c1c(N)n(Cc2ccco2)c2nc3ccccc3nc12	x	20.7	14.9	x	14.5	0.3	x	x	x	x	x
CCCOC(=O)c1c(N)n(Cc2cccs2)c2nc3ccccc3nc12	-284.4	4.6	-1.8	-1.9	-2.1	12.9	x	x	x	x	x
O=C(Nc1ccc(Cl)c(Cl)c1)c1ccco1	9.7	56.5*	38.5	16.0	51.2*	x	59.6*	57.6*	85.0*	48.1	48.3
COc1cc2c(cc1OC)-c1c(OC)c(OC)cc3c1[C@H](C2)N(C)CC3	27.5	83.0*	51.6*	2.1	42.4	16.4	22.4	66.0*	35.0	46.7	-4.9
Cc1cc(N=Nc2ccccc2C)ccc1N	55.3*	90.0*	86.1*	25.3	76.4*	x	81.1*	81.8*	95.9*	49.1	85.5*
CC1CCN(S(=O)(=O)c2ccc(NN=C(C#N)C#N)cc2)CC1	x	-12.3	-6.5	x	-9.6	32.8	x	x	x	x	x
